HTR5A ag ctr: HTR5A agonism, opioid heterodimer counter-screen. 0.61% of 340,000 active. P47898. HTR5A agonist assay, luminescence, cell-based. activation, % at 9.3 µM; in the data active means activation mostly above about 9.5%, no sharp cut-off; inactive means mostly below about 7.6%;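 further: 0% = cells with vehicle only and 100% = reference agonist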
Target sequence (P47898 whole entry, looked up): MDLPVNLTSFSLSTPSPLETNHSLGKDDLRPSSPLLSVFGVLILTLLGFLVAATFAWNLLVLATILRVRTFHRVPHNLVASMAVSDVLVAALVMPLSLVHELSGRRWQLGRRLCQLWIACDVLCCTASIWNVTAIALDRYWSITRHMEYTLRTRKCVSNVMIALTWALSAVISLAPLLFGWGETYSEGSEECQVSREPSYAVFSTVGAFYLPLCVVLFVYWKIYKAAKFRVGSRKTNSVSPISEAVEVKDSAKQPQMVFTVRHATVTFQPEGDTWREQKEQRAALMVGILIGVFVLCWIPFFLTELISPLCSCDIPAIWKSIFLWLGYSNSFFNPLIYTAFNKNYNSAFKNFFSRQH
V-ATPase pH: yeast V-ATPase proton transport regulation by pHLuorin; S. cerevisiae, pHLuorin cytosolic pH fluorescence; response, % at 10 µM; 0.37% of 350,000 active; in the data active means response mostly above about 7.3%, no sharp cut-off; inactive means mostly below about 5.4%; further: actives read high
OPRM1-OPRD1 inv: inverse agonist of human OPRM1-OPRD1 heterodimerization. P35372+P41143. cell-based MOR-DOR heterodimer luminescence, inverse agonism. inhibition, % at 9.3 µM. 0.21% of 340,000 active. AID 504357; in the data active means inhibition above about 22%, passing the limit was not always enough;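 further: 0% = cells with DMSO and 100% = wells without cells with DMSO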
MIN6 prolif: inducers of beta-cell replication in MIN6 cells. MIN6 cells proliferation, ATPlite luminescence, 48 h; cells starved in 0.2% serum; 100% = growth in 10% serum. proliferation, % at 10 µM. 0.29% of 330,000 active. AID 2380;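 active means compounds whose signal lies at least 3.5 SD above the mean of all wells on their plate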;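 further: 0% = DMSO-treated cells in low-serum medium and 100% = 10% serum control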
OPRM1-OPRD1 ag: OPRM1-OPRD1 heterodimerization agonism; activation, % at 9.3 µM; 0.3% of 340,000 active; P35372+P41143; cells, luminescence;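 further: 0% = vehicle-treated cells and 100% = reference agonist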
HTR5A inv ctr: counter-screen for OPRM1-OPRD1 inverse agonists: human HTR5A inverse agonism; AID 504634; inhibition, % at 9.3 µM; 0.083% of 340,000 active; HTR5A cell line, luminescence; in the data active means inhibition mostly above about 23%, no sharp cut-off; inactive means mostly below about 18%;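 further: 0% = cells with DMSO and 100% = no-cell wells with DMSO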
OPRM1-D1 ag cf: OPRM1-OPRD1 heterodimer agonism, confirmation. shares compounds with OPRM1-OPRD1 ag. cells, MOR-DOR heterodimerization, luminescence complementation. activation, % at 9.3 µM. 45% of 830 active;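 further: 0% = vehicle-treated cells and 100% = reference agonist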
HTR5A ag ctr2: HTR5A agonism, opioid heterodimer counter-screen; shares compounds with OPRM1-OPRD1 ag; HTR5A agonist counterscreen, cell luminescence; activation, % at 9.3 µM; 8% of 830 active; AID 504905; in the data active means activation above about 17%;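 further: 0% = vehicle-treated cells and 100% = reference agonist response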
* = called active by the depositor; i = inactive; nt = no result shown. Only some compounds are listed: those with a hit (about 1.7% of all), similar ones and a draw of the others. Unless noted, no stated cut-off is given here; in the data, active means activation above about 18%; inactive means the rest.

SMILES	HTR5A ag ctr	V-ATPase pH	OPRM1-OPRD1 inv	MIN6 prolif	OPRM1-OPRD1 ag	HTR5A inv ctr	OPRM1-D1 ag cf	HTR5A ag ctr2
NC(=O)CSc1nnc(-c2ccco2)n1-c1ccccc1	-3	1	9	0	-2	10	nt	nt
CC(C)[C@H](NC(=O)c1ccccc1Cl)C(=O)OCC(=O)NC(=O)NC1CCCC1	2	4	5	0	-1	12	nt	nt
COc1ccccc1-c1cc(C(=O)Nc2sc3c(c2C#N)CCC(C)C3)c2ccccc2n1 (stereo not drawn)	-1	1	6	-1	-1	-2	nt	nt
O=C(COC(=O)CC1CCCC1)Nc1cccc(F)c1	-3	-7	i	-3	323*	7	-2	0
COc1ccc(N2CCN(Cc3nc(N)nc(Nc4ccccc4OC)n3)CC2)cc1	-3	1	0	-1	0	-1	nt	nt
COc1ccc2nc(C)cc(SCC(=O)N/N=C/c3ccco3)c2c1	4	0	-10	0	1	-4	nt	nt
CC(C)C1C(=O)N(Cc2cn(CCC3OCCO3)nn2)CCS(=O)(=O)N1Cc1ccc(-c2ccc(F)cc2)cc1 (stereo not drawn)	nt	3	nt	nt	nt	nt	nt	nt
Cc1ccc(Cc2c(-c3ccc(Cl)cc3)nc3cc(C)ccn23)cc1	nt	2	nt	nt	nt	nt	nt	nt
N=C(N)SCc1cn(-c2ccccc2)nc1-c1ccc(Br)cc1	8	-5	-109	nt	20*	-18	1	3
Oc1ccccc1CNc1ccc(Br)cn1	32*	nt	-423	1	71*	-48	60*	27*
CN(C)C(CNC(=O)c1cccc(S(=O)(=O)N(C)C)c1)c1ccccc1 (stereo not drawn)	4	2	-178	0	33*	-15	2	26*
O=[N+]([O-])c1ccc(/C=N/Nc2ncccc2[N+](=O)[O-])s1	-2	8	-27	-3	5	-16	nt	nt
CC1=C(C(=O)Nc2ccccc2)C(c2ccc(C)cc2)N=C(Nc2nc3ccccc3o2)N1 (stereo not drawn)	3	0	-219	-6	40*	-41	34*	16
N#CC1(NC(=O)COc2ccc(C(N)=O)cc2)CCCC1	-5	-1	6	-1	-2	13	nt	nt
COc1cccc(NCc2cc(=O)oc3cc(C)c(O)cc23)c1	-4	2	20	1	-4	16	nt	nt
CCOC(=O)C1(CC2CC2)CCN(Cc2cn(C)c3ccccc23)CC1	-5	-1	-125	-1	18*	17	-3	-6
O=C(Nc1cc(Sc2ccccn2)cc([N+](=O)[O-])c1)c1ccc([N+](=O)[O-])cc1	14*	-7	-147	-4	32*	-13	1	35*
OCC1(CC2CCCCO2)CCN(Cc2ccccc2-c2ccco2)CC1 (stereo not drawn)	-1	12	i	1	96*	4	136*	3
O=S(=O)(NCCSc1nnc(-c2ccco2)n1-c1ccccc1)c1ccccc1	2	5	-78	4	19*	-14	1	15
CC(C)(C)CN1CCN(CC#Cc2ccccc2)CC1CCO (stereo not drawn)	-2	5	-12	-2	2	7	nt	nt
Cc1ccc(-c2csc(/C(C#N)=C(\O)CCl)n2)cc1	6	-4	-90	nt	20*	-15	17	10
Oc1ccccc1C1SC(c2ccccc2O)SC(c2ccccc2O)S1 (stereo not drawn)	2	2	-115	nt	22*	-7	20*	8
CCC1CCCCN1C(=O)c1ccc2c(c1)C(=O)N(c1ccc(C)cc1)C2=O (stereo not drawn)	4	-2	-1	0	0	-4	nt	nt
CCOC(=O)C1(CCOc2ccccc2)CCN(Cc2cccn2-c2cccnc2)CC1	-2	1	i	-1	224*	5	240*	1
Cc1ccc(/C=C/c2nnc(-c3cccs3)o2)cc1	-6	3	-33	0	5	13	nt	nt
SMILES	HTR5A ag ctr	V-ATPase pH	OPRM1-OPRD1 inv	MIN6 prolif	OPRM1-OPRD1 ag	HTR5A inv ctr	OPRM1-D1 ag cf	HTR5A ag ctr2
Cc1ccccc1OCC(O)Cn1c(=N)n(Cc2ccccc2)c2ccccc21 (stereo not drawn)	2	0	-155	-7	31*	-6	53*	8
O=C(CNCC1CCCO1)NCc1ccco1 (stereo not drawn)	1	2	-6	6	1	-2	nt	nt
Cc1c(CC(=O)N2C[C@H]3C[C@@H](C2)c2cccc(=O)n2C3)c(=O)oc2cc3occ(C(C)(C)C)c3cc12	11	-1	15	3	-3	-1	nt	nt
Cn1nc(-c2ccccn2)nc2c(=O)n(C)c(=O)nc1-2	9	4	-223	-8	41*	-25	28*	1
CN(CC(=O)NCc1ccco1)C(=O)C1CC(=O)N(c2ccc3c(c2)OCCO3)C1 (stereo not drawn)	-4	2	1	-3	0	10	nt	nt
O=C(COC(=O)c1cccc(-n2cnnn2)c1)c1ccccc1	3	1	14	1	-3	-8	nt	nt
CC1CCCN(C(=O)CNC(=O)c2ccco2)C1 (stereo not drawn)	4	-6	7	-4	-2	-10	nt	nt
O=[N+]([O-])c1cccc(-c2noc(-c3ccco3)n2)c1	4	-6	-12	-1	2	8	nt	nt
O=C(c1ccc(S(=O)(=O)NCc2ccco2)cc1)N1CCCC1	5	8	12	0	-2	-13	nt	nt
CCOC(=O)N1CCc2c(sc3nc4n(c(=O)c23)N=C(c2ccc(OC)cc2)CS4)C1	-1	-3	-132	-1	26*	23	4	2
O=C(OCC(=O)N1CCCCCC1)c1cc(S(=O)(=O)N2CCOCC2)ccc1F	nt	-2	nt	nt	nt	nt	nt	nt
Cc1cc2c(cc1C)CSC(c1c(O)ccc3ccccc13)SC2	-4	1	-161	-6	31*	5	19*	1
COc1ccc(C(=O)/C=C/C(=O)N(CC(=O)NC2CCCCC2)Cc2ccccc2)c(O)c1	5	-2	-10	nt	2	-13	nt	nt
CCc1c(O)nc(SCC(=O)Nc2ccc(Cl)cc2)n(-c2ccccc2)c1=O	nt	2	nt	nt	nt	nt	nt	nt
O=C(CN1CCN(CCC(=O)Nc2ccccc2F)CC1)Nc1ccc(F)cc1	0	0	16	-1	-3	14	nt	nt
OC(CNC1CCCc2ccccc21)COc1ccc2ccccc2c1 (stereo not drawn)	2	-1	-208	-6	42*	-5	31*	9
